Among the data in PubChem BioAssay (NCI) are growth values, retold here.

The panel holds about 83,000 compounds, 20% with a hit somewhere; the sample as a whole holds those more often.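 The endpoint reported here, percent growth, reads 100 for growth as untreated, 0 for no net growth and -100 for all cells dead.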 Values without a mark were called inactive. Activity calls are given as the source filed them. Rule for the calls: active = growth percent below 10; inactive = the rest.

In the first experiment the test system is MALME-3M melanoma. The experiment can be described thus: NCI-60 one-dose screen, 48 h (100 = growth as untreated, 0 = no growth, -100 = all killed). The note with it: 10 µM.
Regarding `COc1cc2cc(Oc3ccc(NC(=O)c4ccccc4)cc3)c(C)nc2cc1OC`, the growth was 93.6%.

For `COC(=O)c1cc2oc(/C=C3/SC(=S)N(N)C3=O)cc2n1Cc1ccccc1`, the growth is -69.9% (active).

On to `CC[C@@H](C(=O)[C@@H](C)[C@@H](O)[C@H](C)[C@@H]1O[C@@H]([C@@H](CC)C(=O)N(CC)CC)CC[C@@H]1C)C1O[C@]2(C=CC(=O)[C@]3(CC[C@@](C)([C@H]4CC[C@](O)(CC)[C@H](C)O4)O3)O2)[C@H](C)C[C@@H]1C` (some centres not stated), for which the growth was -27.3% (active).

For the compound `Cc1ccc(N=Nc2ccccc2)cc1`, the growth is 98.4%.

For the compound `COc1cc(-c2nn(-c3cccc(NC(=O)CCNc4ccc(N5CCOCC5)cc4)c3)cc2-c2ccncc2)ccc1Cl`, the growth was 21.9%.

`O=c1oc2c(cc1-c1ccc(F)cc1)C(O)Oc1ccccc1-2` (configuration not stated): the growth was 58.4%.

Take `CCOC(=O)c1cc(C(=O)c2cc(OC)c(OC)c(OC)c2)n2ccc(-c3cc[n+](CC(=O)c4cc(OC)c(OC)c(OC)c4)cc3)cc12`: the growth is 63.1%.

On to `CC(CN(C)C)Oc1ccccc1NC1=C(Cl)C(=O)C(Nc2ccccc2OC(C)CN(C)C)=C(Cl)C1=O` (configuration not stated), for which the growth was -76.6% (active).

`O=C(CCCSc1nc(-c2ccc(Cl)cc2)cc(-c2ccc(Cl)cc2)n1)NO`: the growth is 2.37% (active).

Regarding `CC[C@@H]1NC(=O)[C@H]([C@H](O)[C@H](C)C/C=C/c2ccc(CN3C(=O)CCCC3=O)cc2)N(C)C(=O)[C@H](C(C)C)N(C)C(=O)[C@H](CC(C)C)N(C)C(=O)[C@H](CC(C)C)N(C)C(=O)[C@@H](C)NC(=O)[C@H](C)NC(=O)[C@H](CC(C)C)N(C)C(=O)[C@H](C(C)C)NC(=O)[C@H](CC(C)C)N(C)C(=O)CN(C)C1=O`, the growth is 83%.

With `CCNc1nc(C(F)(F)F)nc2c1sc(=S)n2-c1ccccc1`, the growth was 144%.

With `COc1cc2c3c(n(C4CCN(C)CC4)c(=O)c2cc1OC)-c1cc2c(cc1C3=O)OCO2`, the growth is 89.5%.

Regarding `Cc1cc(C)nc(NS(=O)(=O)c2ccc(Nc3nc4nc(NCc5ccccc5)nc(-c5ccc(O)cc5)c4c(=O)[nH]3)cc2)n1`, the growth was -12.6% (active).

With `Oc1ccc(/C=N/N=C2c3ccccc3-c3ccccc32)c(O)c1`, the growth was 105%.

Take `CN1CCN(CC(=O)Nc2cccc(-n3cc(-c4ccncc4)c(-c4ccc(Cl)c(O)c4)n3)c2)CC1`: the growth was 46.3%.

For the compound `CNS(=O)(=O)Oc1ccc(-c2ccc3occc3c2)cc1`, the growth is 116%.

`Cc1n[nH]c(C)c1N=Nc1cccc2c1C(=O)c1ccccc1C2=O`: the growth was 124%.

As to `Clc1ccc(C2=NN=C3C(Cc4ccccc4)=Nc4ccccc4N3C2)cc1`, the growth was 95.5%.

Regarding `CCOC(=O)N/N=C/c1ccc(OC)c(OC)c1`, the growth was 132%.

Take `COc1cc(-c2nn(-c3cccc(NC(=O)NCCNC(=O)c4ccccc4)c3)cc2-c2ccncc2)ccc1Cl`: the growth is -9.9% (active).

On to `CCOC(=O)c1cc(C(=O)c2cc(OC)c(OC)c(OC)c2)n2ncc3ccccc3c12`, for which the growth is 70.5%.

As for `NC1=CC(=O)C(=O)c2cccnc21`, the growth was -0.873% (active).

On to `COc1ccc(Cl)cc1Nc1nc(C(F)(F)F)ccc1C(=O)N/N=C/c1cc(OC)c(OC)c(OC)c1`, for which the growth was -6.88% (active).

Turning to `COc1ccc(C(c2ccc(OCCN(C)C)cc2)c2cc3ccccc3c3ccccc23)cc1` (configuration not stated), the growth was -43.4% (active).

On to `COc1cc(C(=O)/C=C/c2c[nH]c3ccccc23)cc(OC)c1OC`, for which the growth was 52.5%.

For `CC(C)(C)OC(=O)CC(S(=O)(=O)c1ccccc1)S(=O)(=O)c1ccccc1`, the growth is -41.1% (active).

On to `CC(C)(C)OC(=O)CN1CCc2c(sc3ncnc(N/N=C/c4cccc5ccccc45)c23)C1`, for which the growth is 72.2%.

The subject of another experiment is MDA-MB-231 breast. The description is as above. The conditions noted are these: 10 µM.
Take `CCOC(=O)c1sc2ncnc(Nc3ccc4c(cnn4C(=O)Nc4ccccc4)c3)c2c1C`: the growth was 37.2%.

For the compound `CCOC(=O)c1cc(C(=O)c2ccc(Cl)cc2)n2ccc(-c3cc[n+](CC(=O)c4ccc(OC)cc4)cc3)cc12`, the growth is 70.9%.

For `CC(CN(C)C)Oc1ccc(OC(C)CN(C)C)c2c1C(=O)c1ccccc1C2=O` (configuration not stated), the growth is 40.9%.

Turning to `N#Cc1c(-c2ccc(Cl)cc2)n(O)c2ccccc12`, the growth is 30.5%.

On to `C=CCN(CC=C)C(=O)[C@H](CC)[C@@H]1CC[C@@H](C)[C@@H]([C@H](C)[C@@H](O)[C@@H](C)C(=O)[C@H](CC)C2O[C@]3(C=CC(=O)[C@]4(CC[C@@](C)([C@H]5CC[C@](O)(CC)[C@H](C)O5)O4)O3)[C@H](C)C[C@@H]2C)O1` (some centres not stated), for which the growth was 23.1%.

As to `COc1cc(C2C(C#N)=C(N)Oc3cc(O)ccc32)cc(OC)c1OC` (configuration not stated), the growth is 36.1%.

Consider `O=C(CI)OCC(COC(=O)CI)OC(=O)CI`, for which the growth was 91.3%.

In the case of `Cc1ccc(C(=O)C2C(=O)C3CCC2C3)cc1` (configuration not stated), the growth was 107%.

As to `CCc1ccc(C2=NN(c3ccc(S(C)(=O)=O)cc3)C(=O)CC2)cc1`, the growth was 55.5%.

Regarding `CC(C)(C)c1ccc(S(=O)(=O)Oc2ccc(NC(=O)C3CCCCC3)cc2)cc1`, the growth is 72%.

With `N#CC1=CC2CN(Cc3ccccc3)C1C1C(=O)N(c3ccccc3)C(=O)C21` (configuration not stated), the growth was 106%.

For the compound `CN(C)CCCOc1ccccc1NC1=C(Cl)C(=O)C(Nc2ccccc2OCCCN(C)C)=C(Cl)C1=O`, the growth is -71.9% (active).

As for `CCOC(=O)c1cc(C(=O)c2cc(OC)c(OC)c(OC)c2)n2c1ccc1c3cccnc3ccc12`, the growth was 69.5%.

As to `COc1cc2cc(Oc3ccc(NC(=O)c4ccccc4)cc3)c(C)nc2cc1OC`, the growth is 66%.

In the case of `COC(=O)c1cc2oc(/C=C3/SC(=S)N(N)C3=O)cc2n1Cc1ccccc1`, the growth is 6.49% (active).

For `CC[C@@H](C(=O)[C@@H](C)[C@@H](O)[C@H](C)[C@@H]1O[C@@H]([C@@H](CC)C(=O)N(CC)CC)CC[C@@H]1C)C1O[C@]2(C=CC(=O)[C@]3(CC[C@@](C)([C@H]4CC[C@](O)(CC)[C@H](C)O4)O3)O2)[C@H](C)C[C@@H]1C` (some centres not stated), the growth was 25.8%.

Take `Cc1ccc(N=Nc2ccccc2)cc1`: the growth was 109%.

`COc1cc(-c2nn(-c3cccc(NC(=O)CCNc4ccc(N5CCOCC5)cc4)c3)cc2-c2ccncc2)ccc1Cl`: the growth was -9.17% (active).

As for `O=c1oc2c(cc1-c1ccc(F)cc1)C(O)Oc1ccccc1-2` (configuration not stated), the growth was 77.8%.

For the compound `CCOC(=O)c1cc(C(=O)c2cc(OC)c(OC)c(OC)c2)n2ccc(-c3cc[n+](CC(=O)c4cc(OC)c(OC)c(OC)c4)cc3)cc12`, the growth is -22.8% (active).

In the case of `CC(CN(C)C)Oc1ccccc1NC1=C(Cl)C(=O)C(Nc2ccccc2OC(C)CN(C)C)=C(Cl)C1=O` (configuration not stated), the growth is -77.5% (active).

For `O=C(CCCSc1nc(-c2ccc(Cl)cc2)cc(-c2ccc(Cl)cc2)n1)NO`, the growth was 14.6%.

In the case of `CC[C@@H]1NC(=O)[C@H]([C@H](O)[C@H](C)C/C=C/c2ccc(CN3C(=O)CCCC3=O)cc2)N(C)C(=O)[C@H](C(C)C)N(C)C(=O)[C@H](CC(C)C)N(C)C(=O)[C@H](CC(C)C)N(C)C(=O)[C@@H](C)NC(=O)[C@H](C)NC(=O)[C@H](CC(C)C)N(C)C(=O)[C@H](C(C)C)NC(=O)[C@H](CC(C)C)N(C)C(=O)CN(C)C1=O`, the growth is 51.4%.

For the compound `CCNc1nc(C(F)(F)F)nc2c1sc(=S)n2-c1ccccc1`, the growth was 85.1%.

With `COc1cc2c3c(n(C4CCN(C)CC4)c(=O)c2cc1OC)-c1cc2c(cc1C3=O)OCO2`, the growth was 43.6%.

Consider `Cc1cc(C)nc(NS(=O)(=O)c2ccc(Nc3nc4nc(NCc5ccccc5)nc(-c5ccc(O)cc5)c4c(=O)[nH]3)cc2)n1`, for which the growth is 29.2%.

As to `Oc1ccc(/C=N/N=C2c3ccccc3-c3ccccc32)c(O)c1`, the growth is 48.3%.

Regarding `CN1CCN(CC(=O)Nc2cccc(-n3cc(-c4ccncc4)c(-c4ccc(Cl)c(O)c4)n3)c2)CC1`, the growth was 46.1%.

On to `CNS(=O)(=O)Oc1ccc(-c2ccc3occc3c2)cc1`, for which the growth was 100%.

On to `Cc1n[nH]c(C)c1N=Nc1cccc2c1C(=O)c1ccccc1C2=O`, for which the growth is 82.4%.

With `Clc1ccc(C2=NN=C3C(Cc4ccccc4)=Nc4ccccc4N3C2)cc1`, the growth was 68.9%.

Regarding `CCOC(=O)N/N=C/c1ccc(OC)c(OC)c1`, the growth was 106%.

`COc1cc(-c2nn(-c3cccc(NC(=O)NCCNC(=O)c4ccccc4)c3)cc2-c2ccncc2)ccc1Cl`: the growth is 25.9%.

Take `CCOC(=O)c1cc(C(=O)c2cc(OC)c(OC)c(OC)c2)n2ncc3ccccc3c12`: the growth was 98.7%.

Regarding `NC1=CC(=O)C(=O)c2cccnc21`, the growth was 83.9%.

Turning to `COc1ccc(Cl)cc1Nc1nc(C(F)(F)F)ccc1C(=O)N/N=C/c1cc(OC)c(OC)c(OC)c1`, the growth was -5.79% (active).

Consider `COc1ccc(C(c2ccc(OCCN(C)C)cc2)c2cc3ccccc3c3ccccc23)cc1` (configuration not stated), for which the growth was 17.1%.

For the compound `COc1cc(C(=O)/C=C/c2c[nH]c3ccccc23)cc(OC)c1OC`, the growth was 13%.

In the case of `CC(C)(C)OC(=O)CC(S(=O)(=O)c1ccccc1)S(=O)(=O)c1ccccc1`, the growth was 103%.

For `CC(C)(C)OC(=O)CN1CCc2c(sc3ncnc(N/N=C/c4cccc5ccccc45)c23)C1`, the growth was 39.9%.
